Assay results as given in PubChem BioAssay (EPA / NIEHS).
Values joined by “and” are separate entries in the source; they are usually repeats but may differ in a detail not shown here. Identical values can stand only once. Inconclusive results are not listed. Where a structure was tested more than once in an assay, its records may differ in their call. Active and inactive are the calls of the source. How the source made its calls: active means hit-call score of the fitted dose curve at least 0.9, where 1 is the maximum; inconclusive means response in the unintended direction; inactive means score below 0.9.

Experiments:
[1] = target: Estrogen receptor (Homo sapiens) + Estrogen receptor beta (Homo sapiens) (UniProt P03372+Q92731); test: OT_ER_ERaERb_1440: Odyssey Thera (OT) 24-hour HEK293T Protein-Complementation Assay for Estrogen Receptor-alpha/-beta Homodimer (AID 2283356);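 further: heteromer of ER alpha and ER beta binding domains; hits raise reporter fluorescence and both agonists and antagonists give an increase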
Outline: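 24 h exposure; HEK293T PCA cells with ERα/ERβ LBD fragments; signal rise in nuclear or whole-cell fluorescence over vehicle.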

[2] = target: human Peroxisome Proliferator-activated Receptor alpha (PPARa), PPARA (gene 5465) (UniProt Q07869); test: NVS_NR_hPPARa: NovaScreen (NVS) Nuclear Receptor Binding Assay for human Peroxisome Proliferator-activated Receptor alpha (PPARa) (AID 2283359);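 further: activity means loss of TR-FRET signal versus DMSO baseline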
Outline: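 Cell-free TR-FRET binding assay with extracted PPARα protein, read 1 h after dosing. Primary screen in duplicate at 25 uM, with actives retested in concentration series. Loss of signal versus DMSO.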

[3] = target: Glucocorticoid receptor (Homo sapiens) (UniProt P04150); test: NVS_NR_hGR: NovaScreen (NVS) Nuclear Receptor Binding Assay for human Glucocorticoid Receptor (GR) (AID 2283363);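 on AC50: activity is loss of specific radioligand binding signal relative to DMSO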
Outline: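 Cell-free radioligand displacement assay on extracted human GR, read 16 h after dosing by filter-based scintillation counting. Screened in duplicate at 25 uM, then concentration series for actives; loss of signal versus DMSO baseline.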

[4] = target: rat Androgen Receptor (AR), Ar (gene 24208) (UniProt P15207); test: NVS_NR_rAR: NovaScreen (NVS) Nuclear Receptor Binding Assay for rat Androgen Receptor (AR) (AID 2283366)
Outline: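 Cell-free radioligand binding on extracts of prostate from testosterone-pretreated rats, read by filter-based scintillation counting 18 h after dosing. Loss of bound signal fitted positively versus DMSO; primary screen in duplicate at 25 uM, actives followed up in concentration series.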

[5] = target: Peroxisome proliferator-activated receptor gamma (Homo sapiens) (UniProt P37231); test: NVS_NR_hPPARg: NovaScreen (NVS) Nuclear Receptor Binding Assay for human Peroxisome Proliferator-activated Receptor gamma (PPARg) (AID 2283370)
Outline: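 Extracted receptor protein, cell-free; compound incubated 2 h then fluorescence polarization read. Baseline: DMSO. Actives from 25 uM duplicate screen re-run across concentrations.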

[6] = target: Retinoic acid receptor alpha (Homo sapiens) (UniProt P10276); test: NVS_NR_hRAR_Antagonist: NovaScreen (NVS) Nuclear Receptor Binding Assay for human Retinoic Acid Alpha Receptor Antagonism (RAR) (AID 2283358)
Outline: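 Cell-free TR-FRET binding assay with extracted human RARalpha in antagonist mode, read 2 h after dosing. Loss of signal was fitted relative to DMSO; the primary screen used 25 uM in duplicate, with concentration series on follow-up.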

[7] = target: human Adenosine Transporter (Adot), SLC29A1 (gene 2030) (UniProt Q99808); test: NVS_TR_hAdoT: NovaScreen (NVS) Transporter Assay for human Adenosine Transporter (Adot) (AID 2283368)
Outline: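 U937-derived membranes, cell-free radioligand binding, filter scintillation 1 h after dosing. 25 uM duplicate screen; hits (e.g. 30% inhibition) run in concentration-response up to 50 uM; loss of signal versus DMSO.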

[8] = system: guinea pig Dopamine Transporter (DAT), gene 100714898; test: NVS_TR_gDAT: NovaScreen (NVS) Transporter Assay for guinea pig Dopamine Transporter (DAT) (AID 2283369);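 further: active compounds lower bound radioligand signal relative to DMSO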
Outline: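 Primary pass: duplicate wells at 25 uM, threshold e.g. 30% inhibition. Follow-up: singleton concentration-response, highest 50 uM. Radioligand binding on guinea pig striatal membranes, 2 h, filtration scintillation detection.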

[9] = target: mouse Estrogen Receptor alpha (Era), Esr1 (gene 13982) (UniProt P19785); test: NVS_NR_mERa: NovaScreen (NVS) Nuclear Receptor Binding Assay for mouse Estrogen Receptor alpha (Era) (AID 2283378);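 further: hit means loss of bound radioligand signal relative to DMSO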
Outline: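 Measurements come from scintillation counting after filtration, taken 18 hours after chemicals were added to a cell-free mouse Era preparation with radioligand. Screening was duplicate at 25 uM, with concurrent positive and negative controls and confirmatory concentration series for actives.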

[10] = target: PGR (gene 5241) (UniProt P06401); test: NVS_NR_hPR: NovaScreen (NVS) Nuclear Receptor Binding Assay for human Progestron Receptor (PR) (AID 2283360);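 further: active means loss of bound radioligand signal versus DMSO baseline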
Outline: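 T47D lysate; tritiated or iodinated radioligand; scintillation count at 18 h. DMSO = negative control/baseline. Primary: 25 uM, duplicate. Secondary: concentration series for actives.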

[11] = target: human Thyroid Receptor Alpha (TRa), THRA (gene 7067) (UniProt P10827); test: NVS_NR_hTRa_Antagonist: NovaScreen (NVS) Nuclear Receptor Binding Assay for human Thyroid Receptor Alpha Antagonism (TRa) (AID 2283362);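 further: activity is loss of signal relative to DMSO baseline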
Outline: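 In this biochemical format, receptor protein is dosed with chemical and read after 1 hour via AlphaLISA. Decreases from the DMSO baseline indicate antagonist activity; screening used 25 uM in duplicate before concentration-response confirmation.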

[12] = target: human Dopamine Transporter (DAT), SLC6A3 (gene 6531) (UniProt Q01959); test: NVS_TR_hDAT: NovaScreen (NVS) Transporter Assay for human Dopamine Transporter (DAT) (AID 2283374);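 further: activity means loss of bound radioligand signal relative to DMSO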
Outline: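 Cell-free radioligand displacement binding at human DAT, 1 h after dosing, with filtration and scintillation counting. Primary screen in duplicate at 25 uM, actives then in concentration series. Loss of bound signal versus DMSO scored.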

[13] = target: rat Mineralocorticoid Receptor (MR), Nr3c2 (gene 25672) (UniProt P22199); test: NVS_NR_rMR: NovaScreen (NVS) Nuclear Receptor Binding Assay for rat Mineralocorticoid Receptor (MR) (AID 2283355)
Outline: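 Cell-free radioligand binding to mineralocorticoid receptor from adrenalectomized rat brain supernatant, scintillation counting after 24 h. Primary screen in duplicate at 25 uM; actives retested in concentration series. Loss of specific binding versus DMSO.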

[14] = target: Nuclear receptor subfamily 1 group I member 2 (Homo sapiens) (UniProt O75469); test: NVS_NR_hPXR: NovaScreen (NVS) Nuclear Receptor Binding Assay for human Pregnane X Receptor (PXR) (AID 2283365);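 further: a drop in FRET signal versus DMSO baseline means the compound binds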
Outline: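 Read-out: TR-FRET, human PXR, 2 h post-dosing, cell-free. Loss of signal vs DMSO taken as binding activity; 25 uM primary, concentration series secondary.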

[15] = target: rat Serotonin Transporter (SERT), Slc6a4 (gene 25553) (UniProt P31652); test: NVS_TR_rSERT: NovaScreen (NVS) Transporter Assay for rat Serotonin Transporter (SERT) (AID 2283375)
Outline: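 Using rat forebrain membrane SERT, test chemicals compete with a radioligand for 1 hour, and bound counts are taken by filter-based scintillation. Screening starts at 25 uM in duplicate, followed by concentration series for actives.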

[16] = target: Retinoic acid receptor alpha (Homo sapiens) (UniProt P10276); test: NVS_NR_hRARa_Agonist: NovaScreen (NVS) Nuclear Receptor Binding Assay for human Retinoic Acid Alpha Receptor Agonism (RAR) (AID 2283361)
Outline: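 Cell-free TR-FRET binding readout with extracted receptor protein, read 2 hours after dosing; gain-of-signal fitted relative to DMSO. Screened in duplicate at 25 uM, actives then run in concentration-response.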

[17] = target: guinea pig Sigma Receptor, Non-selective Binding, SIGMAR1 (gene 100135589) (UniProt Q60492); test: NVS_OR_gSIGMA_NonSelective: NovaScreen (NVS) Nuclear Receptor Binding Assay for guinea pig Sigma Receptor, Non-selective Binding (AID 2283367)
Outline: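 Radioligand displacement on guinea pig brain membranes, read by filter-based scintillation counting 1 h after dosing. Loss of signal versus DMSO; initial duplicate single-point screen at 25 uM, actives followed in concentration series.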

Estrogen receptor (Homo sapiens) + Estrogen receptor beta (Homo sapiens), sequence (P03372 whole entry, looked up, the tested form may be a part): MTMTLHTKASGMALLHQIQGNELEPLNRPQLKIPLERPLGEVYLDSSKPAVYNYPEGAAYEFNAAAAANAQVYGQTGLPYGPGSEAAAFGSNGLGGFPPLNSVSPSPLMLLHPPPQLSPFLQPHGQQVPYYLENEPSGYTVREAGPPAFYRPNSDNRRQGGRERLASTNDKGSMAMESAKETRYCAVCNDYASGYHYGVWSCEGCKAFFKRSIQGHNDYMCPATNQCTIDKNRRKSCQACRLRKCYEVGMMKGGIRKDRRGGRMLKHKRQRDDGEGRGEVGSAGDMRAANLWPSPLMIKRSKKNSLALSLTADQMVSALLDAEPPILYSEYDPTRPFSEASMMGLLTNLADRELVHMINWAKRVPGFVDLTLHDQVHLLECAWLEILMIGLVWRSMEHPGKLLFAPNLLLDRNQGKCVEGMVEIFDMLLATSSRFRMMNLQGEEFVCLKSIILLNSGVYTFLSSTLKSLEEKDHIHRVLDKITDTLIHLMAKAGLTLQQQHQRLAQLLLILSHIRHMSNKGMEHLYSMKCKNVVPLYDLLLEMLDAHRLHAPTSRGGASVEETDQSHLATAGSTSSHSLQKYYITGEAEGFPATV
Estrogen receptor (Homo sapiens) + Estrogen receptor beta (Homo sapiens), sequence (Q92731 whole entry, looked up, the tested form may be a part): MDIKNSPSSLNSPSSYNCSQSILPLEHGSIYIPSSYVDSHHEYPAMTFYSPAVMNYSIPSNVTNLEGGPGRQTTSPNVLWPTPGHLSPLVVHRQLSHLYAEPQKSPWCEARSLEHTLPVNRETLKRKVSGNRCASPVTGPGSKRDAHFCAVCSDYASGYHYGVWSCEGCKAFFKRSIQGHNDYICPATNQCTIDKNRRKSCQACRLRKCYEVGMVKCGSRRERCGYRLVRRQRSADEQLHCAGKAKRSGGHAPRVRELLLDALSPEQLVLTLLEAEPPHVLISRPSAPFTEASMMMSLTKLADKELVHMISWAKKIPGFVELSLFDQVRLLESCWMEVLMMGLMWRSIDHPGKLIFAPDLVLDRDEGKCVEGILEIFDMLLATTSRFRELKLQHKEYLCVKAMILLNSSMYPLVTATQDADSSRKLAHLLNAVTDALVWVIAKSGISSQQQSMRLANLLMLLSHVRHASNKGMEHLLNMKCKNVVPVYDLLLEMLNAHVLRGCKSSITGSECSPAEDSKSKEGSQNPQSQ
rat Mineralocorticoid Receptor (MR), Nr3c2 (gene 25672), sequence (P22199 whole entry, looked up): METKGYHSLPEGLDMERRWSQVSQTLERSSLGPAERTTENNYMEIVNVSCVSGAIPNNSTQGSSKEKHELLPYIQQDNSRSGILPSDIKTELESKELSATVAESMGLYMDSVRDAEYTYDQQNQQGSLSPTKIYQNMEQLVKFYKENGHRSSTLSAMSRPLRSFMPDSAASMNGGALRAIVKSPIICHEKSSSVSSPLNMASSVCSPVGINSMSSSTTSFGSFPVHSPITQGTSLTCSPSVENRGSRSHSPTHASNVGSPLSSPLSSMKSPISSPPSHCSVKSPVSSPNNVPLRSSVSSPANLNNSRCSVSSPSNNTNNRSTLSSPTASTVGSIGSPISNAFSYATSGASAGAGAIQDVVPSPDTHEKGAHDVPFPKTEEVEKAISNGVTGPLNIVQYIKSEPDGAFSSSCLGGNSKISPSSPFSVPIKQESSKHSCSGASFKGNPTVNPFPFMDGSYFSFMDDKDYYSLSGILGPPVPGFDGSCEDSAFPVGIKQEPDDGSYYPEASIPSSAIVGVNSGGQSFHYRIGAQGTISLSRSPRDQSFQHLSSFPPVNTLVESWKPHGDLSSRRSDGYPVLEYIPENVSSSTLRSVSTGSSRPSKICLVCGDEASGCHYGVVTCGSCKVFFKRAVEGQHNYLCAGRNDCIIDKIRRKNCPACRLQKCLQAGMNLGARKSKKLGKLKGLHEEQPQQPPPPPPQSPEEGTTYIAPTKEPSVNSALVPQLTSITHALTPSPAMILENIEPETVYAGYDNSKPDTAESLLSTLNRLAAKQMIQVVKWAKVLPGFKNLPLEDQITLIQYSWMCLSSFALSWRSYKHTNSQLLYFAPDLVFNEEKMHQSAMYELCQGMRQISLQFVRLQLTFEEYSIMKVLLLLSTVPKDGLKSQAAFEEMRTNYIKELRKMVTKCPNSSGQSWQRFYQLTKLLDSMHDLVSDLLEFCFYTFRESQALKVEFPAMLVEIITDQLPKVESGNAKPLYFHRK
Glucocorticoid receptor (Homo sapiens), sequence (P04150 whole entry, looked up): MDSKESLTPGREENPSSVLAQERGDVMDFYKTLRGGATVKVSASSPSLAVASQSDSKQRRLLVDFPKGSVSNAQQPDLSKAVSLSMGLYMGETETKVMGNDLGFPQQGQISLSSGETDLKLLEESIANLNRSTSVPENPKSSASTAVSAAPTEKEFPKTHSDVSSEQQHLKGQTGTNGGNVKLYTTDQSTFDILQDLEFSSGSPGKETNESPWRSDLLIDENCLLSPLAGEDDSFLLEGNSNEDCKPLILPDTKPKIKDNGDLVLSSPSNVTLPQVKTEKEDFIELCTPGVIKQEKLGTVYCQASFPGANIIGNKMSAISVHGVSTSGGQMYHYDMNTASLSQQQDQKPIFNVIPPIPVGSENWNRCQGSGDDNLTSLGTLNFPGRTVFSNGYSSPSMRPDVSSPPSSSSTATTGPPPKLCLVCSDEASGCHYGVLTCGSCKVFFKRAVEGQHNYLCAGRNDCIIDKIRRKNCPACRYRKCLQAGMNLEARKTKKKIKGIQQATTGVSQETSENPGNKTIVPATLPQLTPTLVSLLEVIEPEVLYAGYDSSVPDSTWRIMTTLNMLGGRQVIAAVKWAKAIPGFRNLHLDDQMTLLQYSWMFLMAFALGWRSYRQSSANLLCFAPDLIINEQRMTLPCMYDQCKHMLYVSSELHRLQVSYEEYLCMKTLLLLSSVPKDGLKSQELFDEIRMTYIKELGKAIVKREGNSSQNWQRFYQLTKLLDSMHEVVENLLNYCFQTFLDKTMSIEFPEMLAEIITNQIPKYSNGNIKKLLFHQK
Peroxisome proliferator-activated receptor gamma (Homo sapiens), sequence (P37231 whole entry, looked up): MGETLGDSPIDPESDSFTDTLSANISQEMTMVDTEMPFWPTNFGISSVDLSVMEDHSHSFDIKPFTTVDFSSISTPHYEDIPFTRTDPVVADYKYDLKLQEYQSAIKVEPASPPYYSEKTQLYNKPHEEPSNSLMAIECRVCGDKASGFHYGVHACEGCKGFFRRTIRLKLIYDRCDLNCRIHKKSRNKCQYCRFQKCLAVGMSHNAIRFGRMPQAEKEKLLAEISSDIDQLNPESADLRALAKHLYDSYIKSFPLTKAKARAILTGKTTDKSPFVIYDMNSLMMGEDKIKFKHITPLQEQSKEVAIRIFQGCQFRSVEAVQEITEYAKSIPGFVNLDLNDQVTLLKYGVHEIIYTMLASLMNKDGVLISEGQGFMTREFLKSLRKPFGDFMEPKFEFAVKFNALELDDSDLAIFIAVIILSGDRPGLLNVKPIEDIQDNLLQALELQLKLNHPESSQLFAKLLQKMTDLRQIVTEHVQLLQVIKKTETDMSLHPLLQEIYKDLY
mouse Estrogen Receptor alpha (Era), Esr1 (gene 13982), sequence (P19785 whole entry, looked up): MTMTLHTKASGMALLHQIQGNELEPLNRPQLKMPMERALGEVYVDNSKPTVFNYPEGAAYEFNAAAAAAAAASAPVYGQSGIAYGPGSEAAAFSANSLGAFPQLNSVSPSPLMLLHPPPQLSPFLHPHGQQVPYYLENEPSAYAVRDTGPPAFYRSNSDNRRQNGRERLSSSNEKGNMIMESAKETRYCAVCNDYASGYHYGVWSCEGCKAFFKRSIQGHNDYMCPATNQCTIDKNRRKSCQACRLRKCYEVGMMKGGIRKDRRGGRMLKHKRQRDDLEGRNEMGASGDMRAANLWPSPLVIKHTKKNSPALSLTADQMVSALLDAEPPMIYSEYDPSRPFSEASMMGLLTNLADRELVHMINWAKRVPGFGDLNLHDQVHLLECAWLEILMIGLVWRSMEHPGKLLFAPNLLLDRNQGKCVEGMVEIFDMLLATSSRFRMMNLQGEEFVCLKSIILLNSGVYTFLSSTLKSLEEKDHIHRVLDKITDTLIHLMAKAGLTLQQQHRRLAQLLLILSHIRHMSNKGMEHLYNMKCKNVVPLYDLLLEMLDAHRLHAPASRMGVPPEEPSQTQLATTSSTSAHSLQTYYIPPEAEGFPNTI
human Peroxisome Proliferator-activated Receptor alpha (PPARa), PPARA (gene 5465), sequence (Q07869 whole entry, looked up): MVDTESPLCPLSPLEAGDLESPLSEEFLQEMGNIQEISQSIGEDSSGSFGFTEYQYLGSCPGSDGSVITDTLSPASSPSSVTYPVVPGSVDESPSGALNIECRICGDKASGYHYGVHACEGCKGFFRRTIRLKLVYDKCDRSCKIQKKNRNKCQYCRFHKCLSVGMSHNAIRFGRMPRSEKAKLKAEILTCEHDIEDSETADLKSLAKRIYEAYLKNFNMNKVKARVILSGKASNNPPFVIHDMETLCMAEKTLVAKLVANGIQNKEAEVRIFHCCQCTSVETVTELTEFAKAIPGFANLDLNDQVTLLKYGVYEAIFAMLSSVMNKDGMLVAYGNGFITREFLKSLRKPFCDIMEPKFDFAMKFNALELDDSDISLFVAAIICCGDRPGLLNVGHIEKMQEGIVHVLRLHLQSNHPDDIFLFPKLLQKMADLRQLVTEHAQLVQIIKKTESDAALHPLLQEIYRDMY
Retinoic acid receptor alpha (Homo sapiens), sequence (P10276 whole entry, looked up): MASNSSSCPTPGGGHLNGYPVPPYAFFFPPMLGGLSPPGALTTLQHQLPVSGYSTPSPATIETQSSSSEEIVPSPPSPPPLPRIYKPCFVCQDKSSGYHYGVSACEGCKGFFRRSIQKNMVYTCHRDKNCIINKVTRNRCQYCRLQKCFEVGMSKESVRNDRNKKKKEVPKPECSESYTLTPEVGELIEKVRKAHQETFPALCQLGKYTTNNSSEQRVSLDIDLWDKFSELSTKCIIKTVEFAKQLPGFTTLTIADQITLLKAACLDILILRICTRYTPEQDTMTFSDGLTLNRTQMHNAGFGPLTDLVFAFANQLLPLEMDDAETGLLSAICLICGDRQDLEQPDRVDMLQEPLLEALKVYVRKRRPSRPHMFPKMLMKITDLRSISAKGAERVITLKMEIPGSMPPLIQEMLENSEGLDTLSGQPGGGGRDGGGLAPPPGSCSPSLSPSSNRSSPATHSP

## NC(=O)N1C(=O)C(C(=O)c2cc(Cl)cs2)c2cc(F)c(Cl)cc21 (configuration not stated)
[1]
  outcome: inactive
[2]
  outcome: inactive
[3]
  AC50: 19.6 µM (active)
[4]
  AC50: 6.36 µM (active)
[5]
  AC50: 5.35 µM (active)

## O=C(O)Cc1cc(I)c(Oc2cc(I)c(O)c(I)c2)c(I)c1
[1]
  outcome: inactive
[6]
  outcome: inactive
[2]
  outcome: inactive
[3]
  AC50: 5.56 µM (active) and 109 nM (active)
[7]
  outcome: inactive
[8]
  outcome: inactive
[5]
  AC50: 43.8 nM (active) and 1.53 nM (active) and 9.65 µM (active)
[9]
  outcome: inactive

## c1ccc2c(c1)Cc1ccccc1-2
[1]
  outcome: inactive
[6]
  outcome: inactive
[10]
  outcome: inactive

## CC(C)(C)c1ccc(O)c(C(C)(C)C)c1
[1]
  outcome: inactive
[2]
  outcome: inactive
[11]
  outcome: inactive
[8]
  outcome: inactive
[12]
  AC50: 6.72 µM (active)

## C[C@@H]1C[C@H]2[C@@H]3CCC4=CC(=O)C=C[C@]4(C)[C@@]3(F)[C@@H](O)C[C@]2(C)[C@@]1(O)C(=O)COP(=O)(O)O
[13]
  AC50: 8.69 nM (active) and 2.18 nM (active) and 33.9 nM (active)
[1]
  outcome: inactive
[3]
  outcome: inactive
[9]
  outcome: inactive

## CCCCCCCC(=O)O
[1]
  AC50: 17.1 µM (active)
[2]
  AC50: 4.38 µM (active)
[10]
  outcome: inactive
[14]
  outcome: inactive
[12]
  outcome: inactive
[15]
  outcome: inactive

## OC1CCC(C2CCCCC2)CC1 (configuration not stated)
[1]
  AC50: 60.7 µM (active) and 64.1 µM (active) and 59.4 µM (active)
  outcome: inactive
[2]
  outcome: inactive
[16]
  outcome: inactive
[17]
  AC50: 25 µM (active)
[9]
  outcome: inactive
